Among the data in PubChem BioAssay AID488829 (NMMLSC, 2010) are fluorescence change (span) values, retold here.

SMILES strings stand for the structures. The list shows a part of the results. Unmarked numbers belong to inactive results.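 The calls were made as follows: active = fluorescence change span, or the activity score built from it, above 25; inactive = the rest.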

The test is described as follows: parental-strain fluorescence artefact check – primary hits, KU SAR, s288c parental, artefact control for yeast TOR pathway GFP screen, dose response (AID 488829). The note with it: S. cerevisiae s288c parental, compound autofluorescence, flow cytometry, 3 h; at 33 µM; hits give high values. Background: Flow cytometry measures light scatter and fluorescence of single cells or particles in a stream.

`CN(C)CCCNc1nc(N)c([N+](=O)[O-])c(Nc2cccc(F)c2)n1`: the fluorescence change (span) was 0.05. Turning to `Cc1ccc(-c2nn(C(C)(C)C)c3ncnc(N)c23)cc1`, the fluorescence change (span) is 0.41.
